# Measurements reported in PubChem BioAssay (NCATS).
# Unmarked numbers belong to inactive results. Inconclusive results are not listed. Activity calls are given as the source filed them. Unless noted, the call rests on the fitted dose curve; in most records, active means well fitted curve in either direction with a large enough effect (not every such curve was filed as active); inconclusive means small, poorly fitted or top-dose-only effect, or another doubt; inactive means flat fitted curve, though single readings scatter.
# Tests used:
# [1] = target: Lysosomal acid glucosylceramidase (Homo sapiens) (UniProt P04062); test: Glucocerebrosidase-p2 (AID 348; in the data active means potency below about 10 µM; further: potency means the concentration at half of the fitted maximal effect); details: purified GBA, blue fluorogenic substrate, 40 min
# Procedure, shortened: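 Compounds titrated from 0.6 nM upwards against 0.2 nM enzyme in pH 5.9 citric acid/KH2PO4, taurocholate, tween-20; blue fluorogenic substrate 80 uM, 40 min room temperature, stopped and read Ex 365/Em 440 for AC50.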
# [2] = AP1 Signaling Pathway (AID 357); details: ME-180 AP-1-bla reporter, EGF-induced, beta-lactamase ratio, 5 h; at 7.69 µM (top of the series) unless noted;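 further: ME-180 reporter cells stimulated with EGF at its EC50 level; on the % scale 0 is the no-effect control and ±100 the full control effect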
# Procedure, shortened: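 A ratiometric CCF4 readout (405 nm excitation; 460 and 530 nm emission) quantified AP-1-driven beta-lactamase in ME-180 cells after 5 h with compound and EC50 EGF; AC50 values were derived for activators and inhibitors.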
# [3] = target: Cytochrome P450 1A2 (Homo sapiens) (UniProt P05177); test: p450-cyp1a2 (AID 410; calls by dose curve; further: potency means the concentration at half of the fitted maximal effect;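 on activity change, negative = inhibition: -100% = full effect of reference inhibitor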); details: recombinant CYP1A2, luciferin-ME demethylation, luminescence; series mostly up to 11.4 µM
# Procedure, shortened: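 Inhibition was calculated relative to 57 uM furafylline (full inhibition). The reaction used human CYP1A2 at 20nM with Luciferin-ME at its Km, 100uM, driven by an NADPH-regenerating system for 60 min at room temperature.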
# [4] = NFAT Signaling Pathway (AID 444); details: Jurkat NFAT-bla M1, carbachol, beta-lactamase ratio, 5 h; at 7.69 µM (top of the series) unless noted;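 further: carbachol stimulus at about its EC50 of 1 µM final; on the % scale 0 is the no-effect control and ±100 the full control effect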
# Procedure, shortened: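 Read-out: CCF4 FRET ratio (460 nm/530 nm) after 1 h RT dye loading, used for %activity and AC50 from titration series. Cells: Jurkat NFAT-β-lactamase/M1 line, treated with compound plus 1 uM carbachol for 5 h, 37 °C.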
# [5] = Stat Signaling Pathway (AID 446); details: ME-180 (cervical carcinoma) SIE beta-lactamase reporter, IL-6 stimulated, 5 h; at 7.69 µM (top of the series) unless noted;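 further: ME-180 cervical cancer cells given 40 pM IL-6 alongside compound; SIE-controlled beta-lactamase reporter measured as 460/530 nm FRET emission ratio; on the % scale 0 is the no-effect control and ±100 the full control effect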
# Procedure, shortened: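 IL-6/STAT signaling read in ME-180 cells via an SIE beta-lactamase reporter. Stimulus was 40 pM IL-6 (its AC50) for 5 hrs, so both activation and inhibition register.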
# [6] = target: Glucocorticoid receptor (Homo sapiens) (UniProt P04150); test: GR-GFP Redistribution (AID 450;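 active means compounds whose dose series gives a full or clear partial fitted curve of increased nuclear translocation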; further: potency means the concentration at half of the fitted maximal effect); details: U2OS GR-GFP nuclear translocation, laser cytometry, 2 h
# [7] = target: Glucocorticoid receptor (Homo sapiens) (UniProt P04150); test: GR-EFC Redistribution (AID 451; calls by dose curve; further: potency means the concentration at half of the fitted maximal effect); details: CHO-K1 GR-EFC translocation, beta-gal luminescence, 2 h
# Procedure, shortened: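 Translocation of GR-ED fusion to nuclear EA restores b-gal, read by luminescence after 1 h room-temperature detection. Engineered CHO-K1 biosensor cells, 1,000/well, exposed 2 h at 37 C to titrations up to 46 uM final.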
# [8] = target: Mitogen-activated protein kinase 10 (Mus musculus) (UniProt Q61831); test: JNK3 AlphaScreen Assay (AID 530); details: JNK3 lysate, c-Jun phosphorylation; series mostly up to 11.4 µM;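 further: kinase came from lysate of stimulated human HepG2 cells; signal reports phosphorylation of biotinylated GST-cJun 1-79 at Ser73 with 10 µM ATP; on the % scale 0 is the no-effect control and ±100 the full control effect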
# Procedure, shortened: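 Room-temperature AlphaScreen kinase assay; pre-activated HepG2 lysate as JNK3 source, biotin-GST-cJun(1-79) substrate, 10 uM ATP, compound 15 min preincubation.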
# [9] = target: 3',5'-cyclic-AMP phosphodiesterase 4B (Homo sapiens) (UniProt Q07343); test: qHTS Assay for Inhibitors of PDE-IV (AID 607; active means well fitted activation curve with a large enough effect in the main read-out, with a control signal flat, not every such curve was filed as active; further: % of control where 0% means no effect); details: HEK293 ACTOne CNG channel cells, membrane potential fluorescence; series mostly up to 22.9 µM
# Procedure, shortened: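 Live HEK293 cells with a modified cyclic nucleotide-gated (CNG) channel report intracellular cAMP via membrane-potential dye fluorescence (ex 535/em 590 nm). Endogenous PDE-IV was targeted. Compounds were tested at up to 22.9 uM final; RO 20-1724 100 uM served as control.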
# [10] = target: Cytochrome P450 2C9 (Homo sapiens) (UniProt P11712); test: qHTS Assay for Inhibitors and Substrates of Cytochrome P450 2C9 (AID 883; active means well fitted curve in the direction sought with a large enough effect; an effect the other way counts as inactive or inconclusive; further: nearly all actives have a fitted effect of over 60% in size; further: potency means the concentration at half of the fitted maximal effect); details: recombinant CYP2C9, luciferin-H luminescence, 60 min; series mostly up to 11.4 µM
# Procedure, shortened: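 Turnover of Luciferin-H (100uM, KM) by 10nM human CYP2C9 was measured over 60 min at 37C with NADPH regeneration; inhibitors and some substrates reduce luminescence. Data normalized to sulphaphenazole 57uM.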
# [11] = target: Cytochrome P450 3A4 (Homo sapiens) (UniProt P08684); test: qHTS Assay for Inhibitors and Substrates of Cytochrome P450 3A4 (AID 884; active means well fitted curve in the direction sought with a large enough effect; an effect the other way counts as inactive or inconclusive; further: nearly all actives have a fitted effect of over 50% in size; further: potency means the concentration at half of the fitted maximal effect); details: recombinant CYP3A4, Luciferin-PPXE luminescence; series mostly up to 57.1 µM
# Procedure, shortened: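 20 nM human CYP3A4 with 25 uM Luciferin-PPXE (at KM) in 200 mM KPO4, preincubated 10 min with compound; NADPH regeneration started a 60 min RT reaction. Luciferin detected by luminescence, normalized to 57 uM ketoconazole as full inhibition.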
# [12] = target: Cytochrome P450 3A4 (Homo sapiens) (UniProt P08684); test: qHTS Assay for Activators of Cytochrome P450 3A4 (AID 885; active means well fitted curve in the direction sought with a large enough effect; an effect the other way counts as inactive or inconclusive; further: nearly all actives have a fitted effect of over 65% in size); details: recombinant CYP3A4, Luciferin-PPXE luminescence, 60 min; series mostly up to 11.4 µM
# Procedure, shortened: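 Quantitative HTS format: compounds preincubated with 20nM human CYP3A4 and Luciferin-PPXE substrate at KM, reaction started by NADPH regeneration, stopped after 60 min, luciferase luminescence read 20 min later.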
# [13] = target: Cytochrome P450 2D6 (Homo sapiens) (UniProt P10635); test: qHTS Assay for Inhibitors and Substrates of Cytochrome P450 2D6 (AID 891; active means well fitted curve in the direction sought with a large enough effect; an effect the other way counts as inactive or inconclusive; further: nearly all actives have a fitted effect of over 60% in size; further: potency means the concentration at half of the fitted maximal effect); details: recombinant CYP2D6, luciferin-ME EGE luminescence; series mostly up to 11.4 µM
# Procedure, shortened: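 Human CYP2D6 (5 nM) with 30 uM Luciferin-ME EGE (at Km) in 100 mM KPO4, compound preincubated 10 min, then NADPH regeneration system for 60 min at room temperature. Luciferin read by luminescence; normalized to 1.43 uM quinidine.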
# [14] = target: Cytochrome P450 2C19 (Homo sapiens) (UniProt P33261); test: qHTS Assay for Inhibitors and Substrates of Cytochrome P450 2C19 (AID 899; active means well fitted curve in the direction sought with a large enough effect; an effect the other way counts as inactive or inconclusive; further: nearly all actives have a fitted effect of over 60% in size; further: potency means the concentration at half of the fitted maximal effect); details: recombinant CYP2C19, luciferin-H EGE luminescence; series mostly up to 11.4 µM
# Procedure, shortened: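 Reactions contain 5nM enzyme, 10uM Luciferin-H EGE (KM) and 50mM KPO4; compound preincubates 10 min at 37C, NADPH regeneration starts turnover for 60 min. Luminescence after detection reagent gives activity.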
# Chain of 3',5'-cyclic-AMP phosphodiesterase 4B (Homo sapiens) (Q07343 whole entry, looked up): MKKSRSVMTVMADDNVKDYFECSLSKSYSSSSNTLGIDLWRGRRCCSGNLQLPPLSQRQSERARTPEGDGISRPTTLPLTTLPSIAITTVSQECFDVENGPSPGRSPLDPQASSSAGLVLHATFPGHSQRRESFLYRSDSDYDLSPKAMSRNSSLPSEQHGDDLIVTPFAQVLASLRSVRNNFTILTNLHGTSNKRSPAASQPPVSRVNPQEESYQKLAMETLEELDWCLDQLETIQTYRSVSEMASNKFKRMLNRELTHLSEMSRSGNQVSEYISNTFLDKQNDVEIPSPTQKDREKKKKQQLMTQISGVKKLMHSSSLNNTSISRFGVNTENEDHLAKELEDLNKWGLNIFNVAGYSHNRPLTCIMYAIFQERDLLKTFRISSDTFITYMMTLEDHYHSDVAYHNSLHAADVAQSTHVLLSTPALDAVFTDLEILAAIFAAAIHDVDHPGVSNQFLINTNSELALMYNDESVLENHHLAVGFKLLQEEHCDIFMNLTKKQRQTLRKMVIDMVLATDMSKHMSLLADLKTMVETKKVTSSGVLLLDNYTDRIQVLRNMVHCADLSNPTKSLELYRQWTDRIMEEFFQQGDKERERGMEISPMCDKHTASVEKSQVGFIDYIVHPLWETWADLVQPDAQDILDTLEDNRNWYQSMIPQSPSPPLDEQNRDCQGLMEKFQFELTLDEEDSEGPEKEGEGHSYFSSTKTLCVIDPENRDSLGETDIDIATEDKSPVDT
# Chain of Glucocorticoid receptor (Homo sapiens) (P04150 whole entry, looked up, the tested form may be a part): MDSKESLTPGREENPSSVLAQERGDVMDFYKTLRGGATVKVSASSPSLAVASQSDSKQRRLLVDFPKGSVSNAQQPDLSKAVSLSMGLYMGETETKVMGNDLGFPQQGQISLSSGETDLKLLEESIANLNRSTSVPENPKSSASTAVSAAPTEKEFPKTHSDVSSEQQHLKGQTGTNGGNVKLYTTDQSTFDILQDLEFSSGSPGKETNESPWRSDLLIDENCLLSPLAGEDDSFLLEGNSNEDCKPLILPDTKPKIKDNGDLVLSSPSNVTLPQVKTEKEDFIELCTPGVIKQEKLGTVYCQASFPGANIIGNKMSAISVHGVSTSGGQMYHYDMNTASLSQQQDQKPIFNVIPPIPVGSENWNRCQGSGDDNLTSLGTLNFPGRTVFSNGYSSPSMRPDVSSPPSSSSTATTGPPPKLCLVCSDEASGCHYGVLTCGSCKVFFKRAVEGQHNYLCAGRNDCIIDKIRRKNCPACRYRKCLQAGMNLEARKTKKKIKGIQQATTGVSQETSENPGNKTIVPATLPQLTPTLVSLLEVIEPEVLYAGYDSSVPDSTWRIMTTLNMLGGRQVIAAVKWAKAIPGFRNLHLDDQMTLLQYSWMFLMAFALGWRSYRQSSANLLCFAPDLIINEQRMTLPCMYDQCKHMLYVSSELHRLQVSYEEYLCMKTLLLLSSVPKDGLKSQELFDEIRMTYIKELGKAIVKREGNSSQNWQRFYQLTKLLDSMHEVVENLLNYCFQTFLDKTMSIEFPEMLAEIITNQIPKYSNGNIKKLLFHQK
# Chain of Cytochrome P450 2C9 (Homo sapiens) (P11712 whole entry, looked up): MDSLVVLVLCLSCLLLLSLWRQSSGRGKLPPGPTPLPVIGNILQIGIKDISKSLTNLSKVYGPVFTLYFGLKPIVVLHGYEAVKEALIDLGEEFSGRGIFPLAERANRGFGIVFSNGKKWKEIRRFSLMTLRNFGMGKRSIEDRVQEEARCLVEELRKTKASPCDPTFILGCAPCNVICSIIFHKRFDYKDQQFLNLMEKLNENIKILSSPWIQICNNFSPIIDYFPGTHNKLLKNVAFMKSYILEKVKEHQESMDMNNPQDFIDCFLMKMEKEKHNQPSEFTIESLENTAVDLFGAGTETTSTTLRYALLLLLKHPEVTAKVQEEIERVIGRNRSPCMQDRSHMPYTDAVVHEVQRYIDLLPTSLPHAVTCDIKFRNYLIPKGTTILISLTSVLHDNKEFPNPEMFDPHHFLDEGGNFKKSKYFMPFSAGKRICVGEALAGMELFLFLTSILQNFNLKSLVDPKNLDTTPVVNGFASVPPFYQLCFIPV
# Chain of Lysosomal acid glucosylceramidase (Homo sapiens) (P04062 whole entry, looked up): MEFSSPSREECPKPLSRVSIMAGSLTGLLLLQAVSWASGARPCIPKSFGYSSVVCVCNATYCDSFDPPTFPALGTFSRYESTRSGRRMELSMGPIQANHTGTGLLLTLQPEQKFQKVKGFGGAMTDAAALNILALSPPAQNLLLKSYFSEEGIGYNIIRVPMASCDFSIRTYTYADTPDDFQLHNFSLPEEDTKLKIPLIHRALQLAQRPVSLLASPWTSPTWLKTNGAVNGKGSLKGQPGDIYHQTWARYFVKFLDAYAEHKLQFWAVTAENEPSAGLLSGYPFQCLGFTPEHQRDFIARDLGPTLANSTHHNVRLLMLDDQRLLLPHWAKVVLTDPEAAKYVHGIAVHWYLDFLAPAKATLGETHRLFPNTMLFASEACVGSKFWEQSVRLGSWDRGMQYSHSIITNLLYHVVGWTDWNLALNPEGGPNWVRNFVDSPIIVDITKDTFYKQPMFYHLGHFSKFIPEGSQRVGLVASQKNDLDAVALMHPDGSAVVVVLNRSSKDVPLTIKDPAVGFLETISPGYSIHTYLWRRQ
# Chain of Cytochrome P450 2C19 (Homo sapiens) (P33261 whole entry, looked up): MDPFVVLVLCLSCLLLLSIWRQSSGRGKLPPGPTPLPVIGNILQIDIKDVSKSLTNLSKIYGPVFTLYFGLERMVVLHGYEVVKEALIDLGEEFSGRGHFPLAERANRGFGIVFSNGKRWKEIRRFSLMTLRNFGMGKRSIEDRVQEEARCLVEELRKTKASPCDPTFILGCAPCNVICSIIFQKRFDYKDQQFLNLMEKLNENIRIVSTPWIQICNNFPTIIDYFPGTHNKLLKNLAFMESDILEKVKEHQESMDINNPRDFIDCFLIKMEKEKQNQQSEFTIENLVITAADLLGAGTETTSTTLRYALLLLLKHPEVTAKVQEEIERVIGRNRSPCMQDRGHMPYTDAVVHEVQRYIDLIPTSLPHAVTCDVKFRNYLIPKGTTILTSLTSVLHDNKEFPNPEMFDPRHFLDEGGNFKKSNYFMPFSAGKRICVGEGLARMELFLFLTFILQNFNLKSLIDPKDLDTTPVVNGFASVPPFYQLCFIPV
# Chain of Cytochrome P450 1A2 (Homo sapiens) (P05177 whole entry, looked up): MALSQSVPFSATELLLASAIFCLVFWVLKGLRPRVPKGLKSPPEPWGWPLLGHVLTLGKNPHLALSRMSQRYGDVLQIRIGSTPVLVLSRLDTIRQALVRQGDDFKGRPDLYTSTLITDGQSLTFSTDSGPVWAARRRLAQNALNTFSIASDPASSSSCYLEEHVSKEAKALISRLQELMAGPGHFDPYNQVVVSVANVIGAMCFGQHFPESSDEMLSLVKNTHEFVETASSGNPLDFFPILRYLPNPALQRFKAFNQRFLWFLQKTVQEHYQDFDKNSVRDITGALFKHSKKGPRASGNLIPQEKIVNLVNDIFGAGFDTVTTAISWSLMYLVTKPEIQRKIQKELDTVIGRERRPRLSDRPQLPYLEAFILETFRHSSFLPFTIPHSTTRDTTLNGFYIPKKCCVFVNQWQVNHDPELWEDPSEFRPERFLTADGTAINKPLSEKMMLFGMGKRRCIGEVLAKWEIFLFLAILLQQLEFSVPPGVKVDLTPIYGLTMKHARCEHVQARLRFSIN
# Chain of Cytochrome P450 3A4 (Homo sapiens) (P08684 whole entry, looked up): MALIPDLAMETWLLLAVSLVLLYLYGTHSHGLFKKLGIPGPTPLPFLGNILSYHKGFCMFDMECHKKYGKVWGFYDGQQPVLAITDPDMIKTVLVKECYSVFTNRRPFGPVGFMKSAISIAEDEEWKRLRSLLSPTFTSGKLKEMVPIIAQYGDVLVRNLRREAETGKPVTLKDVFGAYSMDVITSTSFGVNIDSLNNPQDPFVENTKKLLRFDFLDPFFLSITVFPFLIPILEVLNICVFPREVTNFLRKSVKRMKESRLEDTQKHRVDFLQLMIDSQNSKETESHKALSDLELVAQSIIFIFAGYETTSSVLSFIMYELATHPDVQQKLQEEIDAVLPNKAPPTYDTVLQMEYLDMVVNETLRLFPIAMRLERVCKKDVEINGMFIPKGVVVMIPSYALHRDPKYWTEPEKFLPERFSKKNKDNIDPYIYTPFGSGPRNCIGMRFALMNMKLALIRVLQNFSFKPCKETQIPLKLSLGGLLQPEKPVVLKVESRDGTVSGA
# Chain of Cytochrome P450 2D6 (Homo sapiens) (P10635 whole entry, looked up): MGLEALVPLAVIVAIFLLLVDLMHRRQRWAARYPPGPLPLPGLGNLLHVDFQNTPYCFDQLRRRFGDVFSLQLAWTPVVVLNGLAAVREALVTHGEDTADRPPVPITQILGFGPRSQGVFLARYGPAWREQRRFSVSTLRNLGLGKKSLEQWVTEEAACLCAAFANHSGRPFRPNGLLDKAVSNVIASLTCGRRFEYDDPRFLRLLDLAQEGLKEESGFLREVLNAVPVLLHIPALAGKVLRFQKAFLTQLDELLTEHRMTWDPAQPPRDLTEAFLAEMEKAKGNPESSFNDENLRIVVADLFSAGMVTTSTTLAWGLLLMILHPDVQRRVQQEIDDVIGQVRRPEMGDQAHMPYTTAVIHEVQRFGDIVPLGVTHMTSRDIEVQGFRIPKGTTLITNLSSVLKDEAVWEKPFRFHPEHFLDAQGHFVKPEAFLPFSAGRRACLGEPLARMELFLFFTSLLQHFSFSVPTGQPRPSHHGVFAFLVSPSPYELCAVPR
Compound,Potency [1] [µM],"activity change, negative = inhibition [2] [%]",Potency [3],"activity change, negative = inhibition [4] [%]","activity, negative = inhibition [5] [%]",Potency [6] [µM],Potency [7] [µM],Potency [8],Potency [9],Potency [10],Potency [11],Potency [12],Potency [13],Potency [14],"activity change, negative = inhibition [3]","activity change, negative = inhibition [11]"
CC1=CC(C)(C)Nc2ccc(CSc3ccccc3)cc21,> 11.4,3.94,501 nM (active),-4.82,-11.8,> 46,> 9.22,inactive,inactive,0.199 µM (active),3.98 µM (active),inactive,631 nM (active),316 nM (active),,
COC(=O)[C@@H]1O[C@@H](SCCN)[C@@H](O)[C@H](O)[C@H]1O,> 11.4,0.576,,2.51,-0.339,> 46,> 9.22,inactive,inactive,,,,,,10.2% [at 2.29 µM],
COc1ccc([C@@H](Nc2ncccn2)c2cc3c(cc2O)OCO3)cc1,> 11.4,-6.22,,17.5,-1.19,> 46,> 9.22,inactive,inactive,3.16 µM (active),2.51 µM (active),inactive,,316 nM (active),-14.3% [at 2.29 µM],
O=C(O)c1ccc(NS(=O)(=O)Cc2ccccc2)cc1,> 11.4,6.38,inactive,-0.542,-0.621,> 46,> 9.22,inactive,inactive,,,,,,,
Cn1cnc([N+](=O)[O-])c1[Se]c1nc(N)nc2c1ncn2[C@@H]1O[C@@H](CO)[C@H](O)[C@@H]1O,> 11.4,4.67,,8.52,10.6,> 46,> 9.22,inactive,inactive,,,,,,-12.8% [at 2.29 µM],
Cn1c(=O)c2[nH]c(SCc3ccccn3)nc2n(C)c1=S,> 11.4,-5.29,12.6 nM (active),13,-3.9,> 46,> 9.22,inactive,inactive,3.16 µM (active),3.98 µM (active),inactive,inactive,,,
C[N+]1(C)CCc2cc(O)c(O)cc2[C@H]1Cc1ccc(O)c(O)c1,> 11.4,-2.63,,-9.29,6.76,> 46,> 9.22,inactive,inactive,,,,,,-12.1% [at 2.29 µM],
Cc1cc(SCC(=O)c2ccccc2)nc2ccccc12,> 11.4,-8.06,398 nM (active),13.7,9.67,> 46,> 9.22,inactive,inactive,inactive,,,inactive,398 nM (active),,-103% [at 11.4 µM]
O=C(Nc1cccc2ccccc12)c1ccccc1,> 11.4,-4.06,3980 nM (active),-11.4,3.33,> 46,> 9.22,inactive,inactive,inactive,,inactive,,,,
CC1=C/C(=N/O)C([C@H]2C=C(C)CC(C)(C)[C@@H]2O)C(C)(C)C1 (some centres undefined),> 11.4,-3.8,inactive,-18,0.535,> 46,> 9.22,inactive,inactive,2.51 µM (active),,inactive,,1580 nM (active),,
O=C(O)CSC1=NCCN1,> 11.4,17,inactive,7.29,4.64,> 46,> 9.22,inactive,inactive,inactive,,,inactive,inactive,,7.95% [at 11.4 µM]
Clc1ccc(CSCCc2ccncc2)cc1Cl,> 11.4,-26.7,316 nM (active),2.37,5.37,> 46,> 9.22,inactive,inactive,0.0794 µM (active),,inactive,316 nM (active),,,
Nc1nc(N)nc(CCCCc2nc(N)nc(N)n2)n1,> 11.4,4.24,,12.4,-0.633,> 46,> 9.22,inactive,inactive,inactive,,,inactive,inactive,8.1% [at 2.29 µM],
